Test results taken from publication PMC11995724, “Antibiotic target discovery by integrated phenotypic and activity-based profiling of electrophilic fragments” (Cell chemical biology, 2025).
Among all 3,200 compounds or so, about 75 (2%) showed an effect of 50% or more. The sample as a whole holds a higher share of strong results than the screen did.

tested on: T1, S. aureus MSSA476; parameters: species or system S. aureus MSSA476 (TSB) or V. cholerae SAD30 (LB); 384-well bacterial growth screen at 25 uM, OD600 relative to DMSO control; settings: 25 µM; inhibitor
T1 construct: MSSA476

| Compound | % of control remaining [%] |
| --- | --- |
| CCn1c(-c2ccccc2)c(C(=O)CCl)c2ccccc21 [10-E12, 2-chloro-1-(1-ethyl-2-phenyl-1H-indol-3-yl)ethan-1-one] | -0.3125 |
| N#Cc1ccc(NC(=O)CCl)cc1Cl [4-N03, 2-chloro-N-(3-chloro-4-cyanophenyl)acetamide] | 74.7022 |
| CC(Cl)C(=O)c1ccc(Cl)cc1 (stereo not shown) [10-O04, 2-chloro-1-(4-chlorophenyl)propan-1-one] | 129.063 |
| C=CC(=O)Nc1ccc(C(=O)N2CCC3(CC2)OCCCO3)cc1 [2-D16, N-(4-{1,5-dioxa-9-azaspiro[5.5]undecane-9-carbonyl}phenyl)prop-2-enamide] | 123.586 |
